The sample as a whole holds a higher share of hits than the screen did.
Dicer processing: human Dicer pre-microRNA cleavage inhibition; AID 1347074; 47,000 tested, 6% active; Q9UPY3; cat-ELCCA pre-miR-21 Dicer processing, chemiluminescence; hits give high values; z-score at 25 µM; in the data active means z-score above about 3, passing the limit was not always enough;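 further: higher signal means more uncleaved substrate so more Dicer inhibition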
Numbers stand for hits; . = inactive.

SMILES	Dicer processing
C/C(N)=N/C(=S)Nc1ccc(Cl)cc1	.
O=C(Nc1ccccc1)NC1CCS(=O)(=O)C1 (stereo not given)	.
COc1cc(CCC(C)NCc2ccccc2)ccc1O (stereo not given)	.
CC1(C)C=Cc2cc(/C(N)=N/OC(=O)Nc3cccc(C(F)(F)F)c3)ccc2O1	.
Cc1ccc(S(=O)(=O)Oc2c(Cc3ccccc3)c(=O)n(C)c3ccccc23)cc1	3.8
COc1ccc(-c2oc3ncn4nc(-c5ccccn5)nc4c3c2-c2ccc(OC)cc2)cc1	.
CCC(=O)Nc1ccc2c(c1)N(CC)C(C)(C)CC2C (stereo not given)	.
Cn1c(=O)c2c(nc(Cl)n2Cc2cccc(Cl)c2)n(C)c1=O	.
N#Cc1cnn(-c2ccccc2)c1NC(=O)CSc1nnc(-c2ccc(Cl)cc2)o1	.
O=C1CC(c2ccccc2)CC(=O)N1c1ccc(N2CCOCC2)cc1	.
CC(C)c1ccc(C(=O)CC2(O)C(=O)N(CC(N)=O)c3ccccc32)cc1 (stereo not given)	.
CCOC(=O)Cc1csc(NC(=O)Nc2cc(Cl)ccc2OC)n1	.
COc1ccc(C2C3C(=O)N(c4ccccc4)C(=O)C3ON2c2ccccc2)cc1 (stereo not given)	.
O=C1ON=C(c2ccccc2)/C1=C/c1ccc(Cl)cc1Cl	.
CCCCCCCCSc1ncn[nH]1	.
CC(C)(C)c1ccc(Oc2ccc(NC(=O)Nc3ccccc3)cn2)cc1	.
COc1ccc(-c2nc3cc(N)ccc3o2)cc1Br	3.24
NNC(=S)Nc1cc(C(F)(F)F)ccc1Cl	.
COc1cc(CN2CCN(Cc3ccc4c(c3)OCO4)CC2)cc(OC)c1	.
Clc1cccc(CNCc2ccc3c(c2)OCO3)c1	.
COc1ccc(-c2cc(C(F)(F)F)n3nc(N)nc3n2)cc1OC	5.47
Cc1ccc(Cl)cc1N1C(=O)c2ccncc2C1=O	3.4
CC1CCc2c(sc(N)c2C(=O)Nc2ccc(Cl)cc2)C1 (stereo not given)	.
O=C(Nc1ccc(C(F)(F)F)cc1)Nc1sccc1Cl	.
CCO/C(C)=N\OC(=O)c1c(-c2c(F)cccc2Cl)noc1C	.
SMILES	Dicer processing
CCn1c(/C=C/c2c[nH]c3ccccc23)nc2ccccc2c1=O	3.01
Cc1nnc(N2C(=O)c3oc4ccccc4c(=O)c3C2c2cccc(Oc3ccccc3)c2)s1 (stereo not given)	.
CS(=O)(=O)c1ccc2sc(NC(=O)c3cc4ccccc4o3)nc2c1	.
C=CCc1ccc(OC(C)C(=O)Nc2sc3c(c2C(N)=O)CCC3)c(OC)c1 (stereo not given)	.
O=C1CCCC2=C1C(c1ccccc1Cl)c1c([nH]n(-c3ccccc3)c1=O)N2 (stereo not given)	.
CC(CO)NC(=O)OCC1c2ccccc2-c2ccccc21 (stereo not given)	.
CC(C)(C)c1ccc(OCC(=N)N)cc1	.
Nc1ccc2oc(-c3cccc(-c4nc5cc(N)ccc5o4)n3)nc2c1	.
N#Cc1ccc(N=Nc2c(O)c(C(=O)Nc3ccccc3)cc3ccccc23)cc1	.
COC(=O)C1=C(C)NC2=C(C(=O)CC(C)(C)C2)C1c1ccc(N(C)C)cc1 (stereo not given)	.
CCOC(=O)c1cc(C)ccc1NC(=O)c1cc(C)ccc1[N+](=O)[O-]	.
Cc1csc2c(=O)n(CCO)c(=O)[nH]c12	4.6
COc1ccc(-c2cc(-c3ccc(OC)cc3)c3c(=O)n(C)c(=O)n(C)c3n2)cc1	3.4
COc1ccc(CCN2C(=O)c3cccc4c(Br)ccc(c34)C2=O)cc1OC	.
O=c1[nH]c2ccsc2c(=O)n1CCO	3.2
Cc1noc(C)c1S(=O)(=O)Nc1csc(C(F)(F)F)c1-c1ccccc1	.
CCn1cnc2cc(NCc3ccco3)ccc21	.
Nc1ccc(Cl)c(-c2nc3cc(Cl)ccc3o2)c1	.
OCCCc1nc2ccccc2n1CCCOc1ccc(Cl)cc1	.
CC1(O)CC(c2ccccc2)SC(c2ccccc2)C1 (stereo not given)	.
O=C1CC(NCc2ccc(Cl)cc2)C(=O)N1c1ccc(Br)cc1 (stereo not given)	.
Cc1ccc(NC(=O)Oc2ccc(F)cc2Cl)cc1Cl	.
O=C(Nc1ccccc1C(=O)O)OCC1c2ccccc2-c2ccccc21	5.2
CSCCC1Oc2ccc(Br)cc2C2CC(c3ccccc3O)=NN12 (stereo not given)	11.3
CCOc1cc(O)c(-c2n[nH]c(C)c2Oc2ccccc2)cc1CC	.
SMILES	Dicer processing
CC(C)(C)OC(=O)NCCNC(=O)Nc1ccccc1C(F)(F)F	.
Clc1ccccc1-c1nnc2sc(/C=C/c3ccccc3)nn12	.
CCc1c(O)nc(SCC(=O)N2CCc3ccccc32)n(-c2ccccc2)c1=O	.
CC(C)CC(NC(=O)c1ccco1)C(=O)O (stereo not given)	5.2
COc1ccc(OCC(=O)N(Cc2cccs2)C2CCS(=O)(=O)C2)cc1 (stereo not given)	.
CCC1(c2cccc(OC(=O)Nc3ccc(OC(F)(F)F)cc3)c2)CCCCN(C)C1=O (stereo not given)	3.8
COc1ccc(COC(=O)C2=C(C)NC3=C(C(=O)CCC3)C2c2cc3c(cc2Cl)OCO3)cc1 (stereo not given)	4.24
O=C1c2oc3ccccc3c(=O)c2C(c2cccc(Oc3ccccc3)c2)N1c1ccccn1 (stereo not given)	4.3
OCc1nc2ccccc2n1CC(O)COc1ccc(Cl)cc1 (stereo not given)	.
CCCCNC(=O)Cn1nc(C(F)(F)F)c2c1CCC2	.
CCOc1cc(-c2cc(O)c3c(C)oc(C)c3c(=O)c2)ccc1O	.
CCOC(=O)C(NC(=O)c1ccccc1Cl)(Nc1cc(C)on1)C(F)(F)F (stereo not given)	.
O=C(Nc1cccc2nsnc12)c1cccs1	.
CCOc1ccc(/C(O)=C2/C(=O)C(=O)N(CCN(C)C)C23C(=O)N(C)c2ccccc23)cc1 (stereo not given)	.
CCCOc1ccc(-c2cn3ccccc3n2)cc1	3.9
CC(C)C[C@H](NC(=O)[C@@H](O)[C@H](N)Cc1ccccc1)C(=O)O	.
Cc1nn(-c2ccccc2)c2c1C1=C(C(=O)CC(C)(C)C1)C(c1ccc(N(C)C)cc1)N2 (stereo not given)	3.4
N#C/C(=C\c1cccs1)S(=O)(=O)c1cccs1	.
CCCc1[nH]nc2c1C(c1c(F)cccc1Cl)C(C#N)=C(N)O2 (stereo not given)	.
COC(=O)c1cn(C(=O)c2cccs2)c2ccccc12	3
CCCCCOC(=O)C1=C(C)NC2=C(C(=O)CCC2)C1c1coc2ccccc2c1=O (stereo not given)	.
CN(CCO)c1cc(C(F)(F)F)nc2ccccc12	.
COC(=O)c1sc(Br)c(Br)c1OC(=O)c1ccc(C(C)(C)C)cc1	.
Cc1ccc(Cn2c(=O)oc3ccccc32)cc1	.
CCOc1ccc(/C(O)=C2/C(=O)C(=O)N(CCCN(C)C)C23C(=O)N(CC)c2ccccc23)cc1 (stereo not given)	.
CC1=C(C(=O)Nc2ccccc2)S(=O)CCO1 (stereo not given)	3.3
CCC1C2=C(CC(C)(C)CC2=O)Nc2c1c(C)nn2-c1ccccc1 (stereo not given)	.
Cc1ccc(Oc2ccc([N+](=O)[O-])cn2)c([N+](=O)[O-])n1	.

Screening data deposited in PubChem by Center for Chemical Genomics, University of Michigan.
